Consider 48 molecules from PubChem BioAssay AID1159524 (National Center for Advancing Translational Sciences (NCATS), 2015).

Structures are written as SMILES. Among all 410,000 compounds or so, about 5,100 (1.2%) were called active. Another 8% or so got no clear call; they are omitted. The full list was thinned out, with actives kept by preference. Unmarked numbers belong to inactive results. The call rests on the fitted dose curve; tested in HEK293T cells.
On the % scale 0 is the no-effect control and ±100 the full control effect; potency means the concentration at half of the fitted maximal effect.

The experiment is described as follows: High Throughput Screening for Foot and Mouth Disease Virus Antivirals. Further: read-out not given here; nearly all actives have a fitted effect of over 45% in size. Conditions: FMDV antiviral cell-based qHTS; series mostly up to 57.9 µM; activity change, negative = inhibition: at the top concentration. (In qHTS, concentration-response curves come from the screen itself.)
As to `COc1ccc(CN2CCC3(CCC(CNC(=O)c4ccco4)O3)CC2)cc1OC` (stereo not drawn), the “activity change, negative = inhibition” value was 3.86%.

With `COc1ccc(CS(=O)/C(Cl)=C(/Cl)C(=O)Nc2ccc(OC)nc2)cc1` (stereo not drawn), the Potency is 5.62 µM (active).

As for `COc1ccc(CNC(=O)/C(C#N)=C/c2cccc(OC)c2OC)cc1`, the Potency was 22.4 µM (active).

`O=C(COc1ccccc1Cl)Nc1ccc2nc(SCC(=O)N3CCCC3)sc2c1`: the Potency is 31.6 µM (active).

Consider `CS(=O)(=O)N1CCC[C@@]2(CCN(c3ccncc3)C2)C1`, for which the “activity change, negative = inhibition” value was 5.48%.

Regarding `COc1ccc(NC(=O)Cn2c(=O)n(Cc3ccc(C(=O)NCc4ccccc4Cl)cc3)c(=O)c3ccccc32)cc1`, the “activity change, negative = inhibition” value is 10.6%.

Consider `Cc1ccc(CN2COc3cc(C)c4c(oc(=O)c5ccccc54)c3C2)cc1`, for which the “activity change, negative = inhibition” value is -6.49%.

As for `CCc1nc2cccnc2n1-c1ccc(C(=O)O)cc1`, the “activity change, negative = inhibition” value was -16.4%.

As for `CCNS(=O)(=O)c1ccc(CCC(=O)N2CCN(c3cc(Cl)ccc3C)CC2)cc1`, the Potency was 15.8 µM (active).

On to `COc1cccc(N2CCN(C3CC(=O)N(c4ccc(Cl)cc4)C3=O)CC2)c1` (stereo not drawn), for which the “activity change, negative = inhibition” value was -21.3%.

In the case of `O=C(O)C1CCN(c2ncnc3ccc(-c4ccccc4C(F)(F)F)cc23)CC1`, the “activity change, negative = inhibition” value is -15.3%.

For `Cc1ccc(C)c(N2CCN(C(=O)CCc3c(C)nc4c(c3C)c(=O)n(C)c(=O)n4C)CC2)c1`, the “activity change, negative = inhibition” value is -12.7%.

With `COCCn1c(=O)c(-c2cc(F)cc(F)c2)nc2cncnc21`, the “activity change, negative = inhibition” value is -13.8%.

On to `CN(C)S(=O)(=O)c1ccc(NC(=O)COC(=O)Cn2[nH]c(=O)c3ccccc3c2=O)cc1`, for which the “activity change, negative = inhibition” value is -2.54%.

Take `OCCN1CCN(c2ncnc3c2ncn3[C@H]2CN(Cc3ccco3)C[C@@H](CO)O2)CC1`: the “activity change, negative = inhibition” value was -21.6%.

For the molecule `COc1cc(Cl)c(C)cc1Nc1nnc(-n2nc(C)cc2C)c2ccccc12`, the “activity change, negative = inhibition” value is -24.8%.

As for `CCOCCn1ccc2c(OCC(=O)NCc3ccc(C)cc3)cccc2c1=O`, the “activity change, negative = inhibition” value is -9.21%.

Regarding `Cc1nc2cc(NC(=O)[C@@H]3C[C@@H](Sc4ccccn4)CN3Cc3ccccc3C)ccc2s1`, the “activity change, negative = inhibition” value is -2.38%.

On to `O=C(c1cnccn1)N1CCC2(CCN(Cc3cc(C(F)(F)F)cc(C(F)(F)F)c3)CC2)CC1`, for which the “activity change, negative = inhibition” value is -16.3%.

`OC[C@@H]1CN(Cc2cccs2)C[C@H](n2cnc3c(Nc4ccccc4)ncnc32)O1`: the “activity change, negative = inhibition” value was 4.4%.

`CC(=O)Nc1ccc(NC(=O)CC2CCCC2)cc1`: the “activity change, negative = inhibition” value was 55.7%.

Regarding `Cc1cc2ccccc2n1CCNC(=O)c1ccc(F)cc1`, the “activity change, negative = inhibition” value is 23.9%.

With `COc1ccc(C23NCCN2C(=O)c2ccccc23)cc1` (stereo not drawn), the “activity change, negative = inhibition” value is -17.3%.

`CO[C@H]1[C@H](NC(=O)C(C)C)c2ccccc2C12CCN(Cc1cnc(N(C)C)s1)CC2`: the “activity change, negative = inhibition” value was 5.35%.

For the molecule `CCOC(=O)CSc1nc2ccc(C)cc2n2cnnc12`, the “activity change, negative = inhibition” value was 18.6%.

Consider `CCn1c2ccccc2c2cc(CN3CCN(Cc4cccc(Cl)c4)CC3)ccc21`, for which the “activity change, negative = inhibition” value was 13.2%.

For the molecule `CC(C)NC(=O)N1CC[C@@]2(CCCN(C(=O)c3ccco3)C2)C1`, the “activity change, negative = inhibition” value was 0.879%.

Take `COc1ccccc1CN1CC2(CCN(S(=O)(=O)c3ccccc3)CC2)C1`: the “activity change, negative = inhibition” value is 5.12%.

Regarding `CCOc1ccccc1NC(=O)C1=C(C)Nc2ncnn2C1c1ccc(NC(C)=O)cc1` (stereo not drawn), the “activity change, negative = inhibition” value was 2.66%.

Consider `CCOC(=O)C1CCCN(C(=O)c2ccc3c(c2)sc2nc(-c4ccc(CC)cc4)cn23)C1` (stereo not drawn), for which the Potency is 14.1 µM (active).

Consider `OC(CN=c1sc2ccccc2n1CC(O)COc1ccccc1)COc1ccccc1` (stereo not drawn), for which the Potency is 20 µM (active).

With `COCC(C)NS(=O)(=O)c1ccc(N2CCCCS2(=O)=O)cc1` (stereo not drawn), the “activity change, negative = inhibition” value is -9.65%.

On to `COc1ccccc1N1CCN(CCCNC(=O)c2cnn(-c3ccccc3Cl)c2C2CCN(C(=O)OC(C)(C)C)CC2)CC1`, for which the “activity change, negative = inhibition” value is -17.2%.

As for `CC1OC(OCC2OC(Oc3c(-c4ccc(O)c(O)c4)oc4cc(O)cc(O)c4c3=O)C(O)C(O)C2O)[C@@H](O)C(O)C1O` (stereo partly drawn), the “activity change, negative = inhibition” value was 3.27%.

With `OCC1CCCN(c2nc3cc4c(cc3cc2CNCc2cccs2)OCO4)C1` (stereo not drawn), the “activity change, negative = inhibition” value is 8.34%.

With `COc1ccccc1C(=O)Nc1c(C(=O)N(C)Cc2ccccc2)sc2nc(C)c(Cl)c(C)c12`, the “activity change, negative = inhibition” value was -23%.

Take `COCCN(C(=O)CCC(=O)Nc1ccccn1)C(C(=O)NCCC(C)C)c1ccc(OC)cc1` (stereo not drawn): the “activity change, negative = inhibition” value is 1.75%.

With `CCN(CC)S(=O)(=O)c1ccc2c(c1)N(CC(=O)NCC(C)c1ccccc1)C(=O)CO2` (stereo not drawn), the “activity change, negative = inhibition” value is -2.75%.

Take `COc1ccc(Oc2ncc3nc(C)c(=O)n(-c4ccccc4)c3n2)cc1`: the “activity change, negative = inhibition” value is -15.8%.

Take `Fc1ccc2[nH]c3c(N4CCN(Cc5ccc6c(c5)OCO6)CC4)ncnc3c2c1`: the Potency is 6.31 µM (active).

`Cc1ccc(-n2c(SCC(=O)c3ccccc3)nc3c([nH]c4ccccc43)c2=O)cc1`: the “activity change, negative = inhibition” value was 4.48%.

Regarding `O=C(COc1nc2ccccc2nc1N1CCOCC1)NCC(F)(F)F`, the Potency result was “inactive”.

For the molecule `CCCN(C/C=C/I)C1CCc2ccc(O)cc2C1` (stereo not drawn), the “activity change, negative = inhibition” value is -6.2%.

With `Cc1ccc(OCC(=O)Nc2ccc(N3CCN(C(=O)c4ccco4)CC3)cc2)c(C)c1`, the Potency is 15.8 µM (active).

Consider `O=C(CSc1oc(-c2ccc(F)cc2)nc1S(=O)(=O)c1ccc(Br)cc1)NC1CCCCC1`, for which the “activity change, negative = inhibition” value is -1.69%.

On to `COc1ccc(CN(C)CCn2cc(C(=O)N3CCSCC3)nn2)cc1C`, for which the “activity change, negative = inhibition” value is -5.81%.

On to `COc1cccc(COc2ccc(N(C)S(=O)(=O)c3ccccc3)cc2)c1`, for which the “activity change, negative = inhibition” value was -21.3%.

Consider `CCN1CCN(C(=O)CCN2C(=O)c3ccccc3C2=O)CC1`, for which the “activity change, negative = inhibition” value was -0.0403%.
